Compounds with a hit are over-represented: about 1.8% of the library has one in this group of screens.
HEK293 tox: cytotoxicity in counter-screen for GLP-1R inverse agonists. actives 0.13% (n = 410,000). Potency, µM (titrated, usually from 38.3 µM), for the others: at the highest dose activity change, negative = inhibition, most hits filed as inhibitors. AID 624418. HEK293 cAMP-luciferase reporter cells, luminescence, 24 h;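 note: loss of luciferase light is scored as toxicity; potency is the fitted concentration of half-maximal effect; % is set by controls: 0 for no effect and ±100 for the full control effect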
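Seeding density was 200 cells/uL; after overnight-length (12 h) culture, 23 nL compounds went on for 24 h at 37 °C. Readout used a luciferase detection reagent, luminescence taken after 12 min at room temperature.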
TRPML1 blocker: human mucolipin-1 channel inhibition; activity change, negative = inhibition, % (test concentration not listed); TRPML1-inducible cells, Ca2+ dye fluorescence, FDSS; hits give low values; inhibition of EC80 agonist-evoked calcium signal; Q9GZU1; AID 624415; actives 0.02% (n = 390,000); in the data active = activity change below about -50%; inconclusive = between about -30% and that limit;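 note: stimulus is agonist 54-4 at its EC80 concentration; % is set by controls: 0 for no effect and ±100 for the full control effect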
Target sequence (Q9GZU1 whole entry, looked up): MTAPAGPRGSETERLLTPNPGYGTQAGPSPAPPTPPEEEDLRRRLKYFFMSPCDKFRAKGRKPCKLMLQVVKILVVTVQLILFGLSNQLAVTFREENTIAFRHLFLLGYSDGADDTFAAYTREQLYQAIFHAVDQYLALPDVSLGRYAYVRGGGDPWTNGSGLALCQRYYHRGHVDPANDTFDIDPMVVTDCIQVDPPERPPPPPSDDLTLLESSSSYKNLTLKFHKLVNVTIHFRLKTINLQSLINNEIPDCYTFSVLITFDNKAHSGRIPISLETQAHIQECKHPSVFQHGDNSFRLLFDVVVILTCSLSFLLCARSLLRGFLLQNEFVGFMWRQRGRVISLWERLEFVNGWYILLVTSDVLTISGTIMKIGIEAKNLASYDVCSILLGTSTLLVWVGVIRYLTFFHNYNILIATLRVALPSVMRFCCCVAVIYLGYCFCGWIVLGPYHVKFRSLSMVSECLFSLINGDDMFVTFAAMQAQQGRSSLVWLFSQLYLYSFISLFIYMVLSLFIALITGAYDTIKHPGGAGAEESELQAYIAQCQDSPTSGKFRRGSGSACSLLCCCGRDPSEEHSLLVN
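Calcium fluorescence in TRPML1-DL cells induced overnight with Tet: a 110 s read after compound pin addition, then a 110 s antagonist read after challenge with 54-4 at 4 uM final (EC80).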
TRPML1 agonist: agonists of human TRPML1 channel; Q9GZU1; TRPML1-expressing cells, Ca2+ dye fluorescence, FDSS; activation, % (test concentration not listed); actives 0.12% (n = 410,000); AID 624414; in the data active = activation above about 50%; inconclusive = mostly about 30% to 49%; note: 0% is about no effect
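Calcium fluorescence on an FDSS kinetic reader gave the read-out. Tet-induced TRPML1-DL cells were plated overnight, dye-loaded (Ca8 with quencher, 45-90 min, room temperature, dark), then read 110 s after compound addition, and again 110 s after 4uM final 54-4 (EC80).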
GLP1R ag: agonists of human GLP-1 receptor. AID 624172. HEK293 GLP-1R CRE-luciferase, luminescence, 4-6 h; cells express a hypersensitive GLP-1R form. Potency, µM (top dose mostly 45.6 µM), for the others: at the highest dose activation, actives largely listed as activators. P43220. actives 0.007% (n = 380,000); note: potency is the fitted concentration of half-maximal effect; % of control where 0% means no effect
GLP1R inv ag: GLP-1 receptor (human) inverse agonism | Potency, µM (doses to about 38.3 µM), without a hit: at the highest dose activity change, negative = inhibition, most hits filed as inhibitors | actives 1.6% (n = 410,000) | P43220 | HEK293 GLP-1R CRE-luciferase, luminescence, 24 h; GLP-1R form is constitutively active; note: potency is the fitted concentration of half-maximal effect; % is set by controls: 0 for no effect and ±100 for the full control effect; nearly all actives have a fitted effect of over 55% in size
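Cells are plated, allowed 12 hours at 37 deg C, then treated with compounds for 24 hr before luciferase detection reagent is added and luminescence is read after 12 min at room temperature. The HEK293 line carries constitutively active GLP-1R with a cAMP-responsive reporter.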
Numbers without * were called inactive; ? = inconclusive; . = not tested or not shown; ! = not confirmed by another sample. Unless noted, calls come from the whole dose curve; as a rule, active = well fitted curve in the direction sought with a large enough effect; inconclusive = small, poorly fitted or top-dose-only effect, or another doubt; inactive = no such curve, though single readings can be large; an effect the other way counts as inactive or inconclusive.

SMILES | HEK293 tox | TRPML1 blocker | TRPML1 agonist | GLP1R ag | GLP1R inv ag
CCOc1ccc(C(=O)COC(=O)c2c(-c3ccccc3)noc2C)cc1 | ? | -2 | 1 | 10% | 10µM*
O=C(NCc1ccccc1)c1cc2sccc2n1Cc1ccc(F)cc1 | 3% | 4 | 1 | -3% | 10µM*
CCCN(Cc1cccs1)C(=O)Nc1ccc(Br)c(C)c1 | 6% | -14 | 0 | . | ?
COc1cc(/C=C/C(=O)O[C@H]2CC[C@]34C[C@]35CC[C@]3(C)[C@@H]([C@H](C)CCC=C(C)C)CC[C@@]3(C)C5CCC4C2(C)C)ccc1O (some centres not stated) | . | . | . | -4% | .
COc1cc2nc(N3CCOCC3)nc(NC3CCN(Cc4ccccc4)CC3)c2cc1OC | . | . | 0 | . | .
CCOC(=O)c1cccc(NC(=O)CN2C(=O)CC(C)(C)Sc3ccccc32)c1 | -6% | 3 | 0 | . | ?
CCOC(=O)C(c1ccccc1)C(Nc1ccc(F)cc1)c1ccccn1 (configuration not stated) | -7% | 3 | 0 | -7% | 10µM*
CC(C)C1C(c2ccccc2)NC(c2ccccc2)CC1(O)c1ccc(F)cc1 (configuration not stated) | ? | 3 | 2 | 3% | 10µM*
CC(=O)c1ccc(-c2ccc([C@H]3[C@@H]4C=CCC[C@@]4(C)C(=O)N3Cc3ccccc3)c(F)c2)cc1 | -5% | 94 | 2 | -6% | 11µM*
CN1CCN(CCNC(=O)c2cnn(-c3ccc(Cl)cc3)c2C2CCN(C(=O)OC(C)(C)C)CC2)CC1 | 2% | 17 | 0 | . | -6%
COc1cc2nc(/C=C/c3ccc(N(C)C)cc3)sc2cc1SC | 59% | -12 | 120* | 7% | ?
COc1cccc(N2CCN(c3ncnc4c3[nH]c3ccc(F)cc34)CC2C)c1 (configuration not stated) | 3.2µM* | -3 | -2 | -54% | ?
CCC/C(=C1/c2ccccc2C(=O)N1c1ccccc1)c1ccc2[nH]ccc2c1 | -4% | 28 | 1 | -3% | 4.5µM*
CC(C)[C@H]1COCCS(=O)(=O)N1Cc1cccc([N+](=O)[O-])c1 | . | . | -1 | . | .
CCN1CCN(c2nc(-c3ccccn3)nc3ccccc23)CC1 | ? | 7 | -1 | -2% | ?
Cc1ccc(NC(=O)Nc2cc(C(F)(F)F)c[nH]c2=O)cc1 | -11% | 9 | 0 | 11% | 10µM*
C/C(=N\NC(=S)NCCc1ccccc1)c1ccc(C)cc1 | 10µM* | -11 | 1 | 2% | ?
CC1(Cc2cc(Cl)ccc2C(F)(F)F)C(=O)Nc2ccc(-c3ccc(F)c(Cl)c3)cc21 (configuration not stated) | 11µM* | . | 0 | -26% | ?
CC(=O)NC(c1ccc(C(C)C)cc1)c1c(O)ccc2ccccc12 (configuration not stated) | -15% | -3 | 0 | 12% | ?
COC(=O)c1ccc(C(=O)OC)c(NC(=O)N2c3ccccc3Sc3ccccc32)c1 | 3% | 7 | 1 | 0% | -9%
CC(=O)c1ccc(OCCCC(=O)Nc2ccc(C)c(S(=O)(=O)N3CCCCC3)c2)cc1 | -5% | 5 | 2 | 10% | 11µM*
COc1ccc(NC(=O)CN(C)S(=O)(=O)c2ccc3c(c2)c(=O)n(C)c(=O)n3C)cc1 | -12% | -87*! | 0 | 3% | 10%
CN1CCC(n2[nH]c(-c3ccccc3)c(Cc3ccccc3)c2=O)CC1 | -19% | 2 | 1 | 6% | 11µM*
Cc1ccc(-n2ncc3c(NCCCN(C)C)ncnc32)cc1Cl | -24% | 12 | 0 | . | ?
Cc1cccc(CN2CCN(C(=O)c3cccc4ccccc34)CC2)c1 | -12% | 7 | -1 | 10% | ?
SMILES | HEK293 tox | TRPML1 blocker | TRPML1 agonist | GLP1R ag | GLP1R inv ag
CC(C)(C)n1ncc2c(=O)n(Cc3ccc(C#N)cc3)cnc21 | . | -5 | 0 | . | .
CCOc1ccc2ccccc2c1C(=O)N1CCN(c2ccccc2)CC1 | ? | 16 | 0 | 7% | 7.9µM*
CC1=C(C(=O)Nc2cccc(F)c2)C(c2ccsc2)C2=C(CC(C)(C)CC2=O)N1 (configuration not stated) | -22% | 20 | 3 | 14% | 4µM*
O=C(CCCl)Nc1cccc2cccnc12 | . | -5 | 1 | . | .
CCc1ccccc1NC(=O)CSc1nc2c(oc3ccccc32)c(=O)n1-c1ccccc1 | -7% | 10 | 0 | . | 13%
Cc1ccc2[nH]cc(C(c3ccccc3)c3ccc(Cl)s3)c2c1 (configuration not stated) | -17% | -9 | 5 | . | 10µM*
CCN(CC)C(=S)NC(=O)c1cccnc1 | ? | 24 | 1 | 5% | 13%
CCCCN(C)c1nnc(NC(=O)Nc2cccc(C(C)=O)c2)s1 | 4% | -18 | 0 | . | 0%
C=CCNC(=S)Nc1sc2c(c1C(=O)OCC)CC(C)(CC)OC2 (configuration not stated) | 10µM* | 28 | 1 | 1% | -3%
CCOc1ccc(NC(=O)C(C)n2c(=O)cc(C)c3c(C)nn(-c4ccccc4)c32)cc1 (configuration not stated) | 1% | -16 | 0 | . | 12%
CCN(CC)c1ccc(/C=C(/C#N)c2nc3ccccc3[nH]2)c(OC(C)C)c1 | -12% | 1 | 23 | 13% | 1.8µM*
O=C1[C@H](Cc2ccccc2)NC/C=C\C[C@H](c2ccc(Cl)cc2)N1Cc1ccc(Cl)cc1 | . | . | 1 | . | .
CC(C)Cc1ccc(C(=O)NCCOc2ccccc2)o1 | 0% | 2 | 1 | 12% | 11µM*
Cc1ccc(/C=C/C(O)=C2/C(=O)N(C)C3(C)CC2c2ccccc2O3)cc1 (configuration not stated) | 1% | 18 | 3 | -6% | 2.2µM*
COc1ccc2[nH]c3c(NCCC4=CCCCC4)ncnc3c2c1 | ? | -4 | 0 | 7% | 5µM*
Oc1ccc(CN2CCCCC2)c2cccnc12 | ? | 2 | 0 | -12% | 0%
CN(C)c1ccc(-c2ccnc3c2CC(C)(C(=O)NCc2cccs2)O3)cc1 (configuration not stated) | ? | . | -1 | -1% | ?
Cc1cc(C)c(S(=O)(=O)Nc2ccc(-c3ccc(N4CCCCCC4)nn3)cc2)cc1C | -10% | 34 | -1 | . | 13µM*
COCCc1nn2c(=O)cc(COC(=O)C(c3ccccc3)c3ccccc3)nc2s1 | -3% | -6 | 1 | . | 7%
O=C(Nc1ncc(Cc2ccccc2)s1)C1CCN(C(=O)c2ccco2)CC1 | . | . | 0 | . | .
